# Compounds without any hit were thinned out: in the full panel of roughly 83,000, 20% have a hit.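 Compound tested at a single concentration for 48 hours in 96-well plates; a percent growth value below 10 was scored as active.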 Unmarked numbers belong to inactive results. Calls of active or inactive are those of the source.
# Experiments:
# Experiment in all cases: NCI-60 one-dose screen, 48 h (100 = growth as untreated, 0 = no growth, -100 = all killed)
# Settings in all cases: 10 µM unless noted
# NCI-H23 lung = system: NCI-H23 lung
# NCI-H226 lung = system: NCI-H226 lung
# NCI-H322M lung = system: NCI-H322M lung
# HOP-62 NSCLC = system: HOP-62 NSCLC
# NCI-H460 lung = system: NCI-H460 lung
# HOP-92 NSCLC = system: HOP-92 NSCLC
# A549/ATCC NSCLC = system: A549/ATCC NSCLC
# 786-0 renal = system: 786-0 renal
# COLO 205 colon = system: COLO 205 colon
# DU-145 prostate = system: DU-145 prostate
# K-562 leukemia = system: K-562 leukemia
# MALME-3M melanoma = system: MALME-3M melanoma
# MDA-MB-231 breast = system: MDA-MB-231 breast
# RXF 393 renal = system: RXF 393 renal
# SF-268 CNS = system: SF-268 CNS
# SF-295 CNS = system: SF-295 CNS
# SF-539 CNS = system: SF-539 CNS
# UACC-257 melanoma = system: UACC-257 melanoma
# M14 melanoma = system: M14 melanoma
# NCI-H522 lung = system: NCI-H522 lung
Structure (SMILES),growth (NCI-H23 lung),growth (NCI-H226 lung),growth (NCI-H322M lung),growth (HOP-62 NSCLC),growth (NCI-H460 lung),growth (HOP-92 NSCLC),growth (A549/ATCC NSCLC),growth (786-0 renal),growth (COLO 205 colon),growth (DU-145 prostate),growth (K-562 leukemia),growth (MALME-3M melanoma),growth (MDA-MB-231 breast),growth (RXF 393 renal),growth (SF-268 CNS),growth (SF-295 CNS),growth (SF-539 CNS),growth (UACC-257 melanoma),growth (M14 melanoma),growth (NCI-H522 lung)
CN(C)CCS(=O)(=O)Nc1cc(-c2ccc3ncnc(Nc4ccc(F)c(Cl)c4)c3c2)cnc1Cl,-10.1% (active),1.48% (active),-21.5% (active),-5.38% (active),7.68% (active),-21.4% (active),-31.7% (active),12.8%,-80% (active),-3.31% (active),9.31% (active),-23.2% (active),-26.8% (active),-47.2% (active),-20.9% (active),10.1%,-22.2% (active),-0.224% (active),4.73% (active),–
COc1ccc(/C=N/C2=NNC(C)(c3ccccc3O)N2C(Cc2c[nH]c3ccccc23)C(=O)O)cc1 (configuration not stated),22.8%,53.2%,56.1%,32.7%,20.4%,2.13% (active),42.5%,58.3%,8.42% (active),58.9%,–,12.9%,28.8%,35.5%,40.2%,35.3%,45.2%,23.5%,10.8%,–
CC(C(=O)O)N1C(N)=NNC1c1ccccc1O (configuration not stated),86.3%,84.6%,82.3%,81.5%,84.7%,77.7%,83.3%,104%,103%,102%,–,85.6%,76.6%,96.4%,84%,99.3%,103%,87.1%,96.9%,74.8%
O=C(Cn1c2ccccc2c2ccncc21)N/N=C/c1c[nH]c2ccccc12,48.3%,73.3%,72.8%,55.5%,1.47% (active),61.2%,25.2%,44%,88.2%,53.5%,–,43.7%,19.6%,49.2%,71.4%,87.5%,86.4%,88.3%,68.2%,–
Cc1cc(NCCN(C(C)C)C(C)C)nc(/N=C(\N)Nc2ccc(Cl)c(C(F)(F)F)c2)n1,-67.1% (active),-32.1% (active),-51.9% (active),-95.4% (active),-84.7% (active),-93.5% (active),-89.5% (active),-99.7% (active),-71.3% (active),-29.5% (active),-100% (active),-74.5% (active),-65.1% (active),–,-85% (active),-77.8% (active),-97.8% (active),-95.3% (active),-89.8% (active),–
O=C1OC(c2ccc(-c3ccccc3)cc2)=C/C1=C/C=C/c1ccccc1,100%,82.3%,92.5%,97.1%,103%,68.7%,9.59% (active),–,120%,111%,96%,104%,105%,–,90.5%,65.6%,105%,-13.8% (active),112%,95.1%
O=C1CCC(=O)N1C1CCCCC1,93%,97.1%,81.5%,93.3%,104%,102%,115%,106%,101%,107%,107%,82.6%,103%,109%,97.6%,97.5%,101%,108%,94.5%,–
Cc1ccc(NC(=O)CN2CCOCC2)cc1Cl,101%,92.8%,93.4%,91%,100%,80.8%,95.3%,95%,102%,102%,94.7%,102%,96%,104%,103%,94.3%,98.7%,88.1%,100%,–
C#CCn1c(-c2cc(OC)c(OC)cc2Br)nc(-c2ccccc2)c1-c1ccccc1,42.5%,66%,28.6%,72.8%,10.8%,41.9%,31.2%,48.8%,8.73% (active),63.9%,15.1%,29.3%,45.7%,41.3%,70%,21.6%,62.7%,59.2%,16.1%,–
COc1ccc2c(c1)nnn1c3ncccc3c(N=O)c21,-23.8% (active),-57.7% (active),31%,-41.7% (active),-70% (active),-49.2% (active),6.65% (active),-63.1% (active),-61% (active),-56.1% (active),-75% (active),-8.37% (active),-31.2% (active),–,-50.4% (active),24.2%,-71.2% (active),-10% (active),-67.5% (active),–
Cc1[nH]n(C(=O)c2ccncc2)c(=O)c1N=Nc1ccc(S(=O)(=O)Nc2ccncn2)cc1,100%,90%,115%,76.6%,115%,54.7%,18.9%,–,127%,126%,55.3%,124%,103%,–,95.5%,134%,107%,-1.41% (active),106%,102%
O=[N+]([O-])c1cccc(C(c2ccccc2)c2ccccc2)c1,87.5%,76.9%,90.6%,88.7%,87.5%,63.9%,87.7%,97.3%,95.2%,110%,73.7%,97%,83.1%,102%,99.8%,76.7%,101%,102%,97%,–
CCOC(=O)C(C)(CSSCC(C)(NC(=O)c1ccc2ccccc2c1)C(=O)OCC)NC(=O)c1ccc2ccccc2c1 (configuration not stated),98.3%,97.9%,96.7%,105%,102%,105%,26.4%,–,121%,117%,91.1%,115%,114%,–,102%,96.2%,114%,-17.8% (active),114%,92.9%
CCC1S/C(=N\N=C(/C)c2cc3ccccc3o2)N(c2ccccc2)C1=O (configuration not stated),93.6%,108%,92.2%,101%,123%,47%,113%,103%,123%,161%,79.8%,105%,85.4%,98.7%,202%,128%,135%,118%,101%,–
O=C(Nc1cccc(-n2ccc3c(NC(=O)c4ccccc4)nccc32)c1)c1cc(N2CCOCC2)cc(C(F)(F)F)c1,19.8%,28.7%,30.8%,36.6%,-11% (active),29.3%,-8.84% (active),-31.6% (active),-51.4% (active),-20.2% (active),4.28% (active),32%,-16.6% (active),-67.3% (active),8.26% (active),-24.4% (active),-23.2% (active),32%,9.34% (active),–
O=C(Nc1cccc([N+](=O)[O-])c1)c1ccc2ccccc2c1O,41.6%,76.9%,105%,53%,50.2%,6.8% (active),68.1%,40.4%,110%,79.3%,45.6%,20.5%,82.2%,37.5%,71.7%,57.1%,55.2%,14.5%,49.8%,–
